According to PubChem BioAssay AID1159580 (chemical genetic matrix, 2015):
“And” between values parts separate entries of the source, which are not always exact repeats. Equal entries are not always repeated. Screen size: about 5,500 compounds; about 2,000 (36%) were called active. Another 18% or so got no clear call; they are omitted. Cut-off read from the data, not from the text of the source: active = normalized growth mostly below about 0.91 (no sharp cut-off); inconclusive = no clear call, values can overlap the other calls; inactive = mostly above about 0.92. This is one part of the list.

Assay: chemical genetic growth profiling, strain panel (AID 1159580);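 note: tested at 20 µM; growth read once vehicle control cultures reached saturation at 30 °C; 1 = growth at the plate median or of vehicle wells; lower values mean less growth of the strain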
Details: S. cerevisiae deletion strains, growth OD

Measured: normalized growth

CN1CCN2c3ccccc3Cc3ccccc3C2C1 (stereo unspecified)
inactive: locus YAL013W, strain DEP1, stronger effect = lower value 1.01 and 0.984 | locus YAL021C, strain ccr4, stronger effect = lower value 0.97 | locus YAL026C, strain drs2, stronger effect = lower value 0.999 | locus YAL030W, strain snc1, stronger effect = lower value 1 | locus YAL040C, strain CLN3, stronger effect = lower value 1.01 | locus YBL061C, strain skt5, stronger effect = lower value 0.998 | locus YBR009C, strain hhf1, stronger effect = lower value 0.987 | locus YBR021W, strain FUR4, stronger effect = lower value 0.992 | locus YBR023C, strain chs3, stronger effect = lower value 0.994 | locus YBR171W, strain sec66, stronger effect = lower value 1.02 | locus YBR229C, strain ROT2, stronger effect = lower value 1.01 | locus YBR231C, strain swc5, stronger effect = lower value 0.996 | locus YBR279W, strain paf1, stronger effect = lower value 1 | locus YCL011C, strain gbp2, stronger effect = lower value 1 | locus YCL016C, strain dcc1, stronger effect = lower value 0.994 | locus YCL029C, strain bik1, stronger effect = lower value 0.99 | locus YCL061C, strain MRC1 (second series), stronger effect = lower value 0.995 | locus YCL061C, strain MRC1, stronger effect = lower value 0.999 | locus YCL069W, strain vba3, stronger effect = lower value 0.998 | locus YCR088W, strain abp1, stronger effect = lower value 1 | locus YDL005C, strain med2, stronger effect = lower value 1.01 | locus YDL035C, strain GPR1, stronger effect = lower value 1.03 | locus YDL040C, strain nat1, stronger effect = lower value 1 | locus YDL074C, strain BRE1, stronger effect = lower value 1.03 | locus YDL101C, strain DUN1, stronger effect = lower value 1.02 | locus YDL134C, strain PPH21, stronger effect = lower value 1.01 | locus YDL185W, strain tfp1, stronger effect = lower value 0.982 | locus YDL192W, strain arf1, stronger effect = lower value 0.989 | locus YDR001C, strain nth1, stronger effect = lower value 1.01 | locus YDR069C, strain doa4, stronger effect = lower value 0.986 | locus YDR101C, strain arx1, stronger effect = lower value 0.985 | locus YDR137W, strain rgp1, stronger effect = lower value 1.01 | locus YDR150W, strain NUM1, stronger effect = lower value 1.01 and 0.988 | locus YDR159W, strain sac3, stronger effect = lower value 0.988 | locus YDR162C, strain NBP2, stronger effect = lower value 1.05 | locus YDR195W, strain ref2 0.972 | locus YDR297W, strain sur2, stronger effect = lower value 1.01 | locus YDR318W, strain mcm21, stronger effect = lower value 0.979 | locus YDR334W, strain swr1, stronger effect = lower value 1 | locus YDR335W, strain msn5, stronger effect = lower value 1 | locus YDR363W, strain ESC2, stronger effect = lower value 0.983 | locus YDR388W, stronger effect = lower value 0.99 | locus YDR392W, strain spt3, stronger effect = lower value 0.881 | locus YDR502C, strain sam2, stronger effect = lower value 0.982 | locus YEL003W, strain gim4, stronger effect = lower value 0.997 | locus YEL037C, strain rad23, stronger effect = lower value 1 | locus YEL061C, strain CIN8 (second series), stronger effect = lower value 1.01 | locus YEL061C, strain CIN8, stronger effect = lower value 1.01 | locus YER002W, strain NOP16, stronger effect = lower value 0.998 | locus YER015W, strain faa2, stronger effect = lower value 1 | locus YER016W, strain bim1, stronger effect = lower value 0.991 | locus YER110C, stronger effect = lower value 0.985 | locus YER111C, strain swi4, stronger effect = lower value 0.993 | locus YER155C, strain BEM2 (second series), stronger effect = lower value 0.978 | locus YER155C, strain BEM2, stronger effect = lower value 1.01 | locus YER167W, strain BCK2, stronger effect = lower value 1.02 | locus YFR010W, strain ubp6, stronger effect = lower value 1.01 | locus YGL078C, strain dbp3, stronger effect = lower value 0.981 | locus YGL086W, strain mad1, stronger effect = lower value 0.988 | locus YGL167C, strain pmr1, stronger effect = lower value 1 | locus YGL173C, strain kem1, stronger effect = lower value 1.01 | locus YGL227W, strain vid30, stronger effect = lower value 1.01 | locus YGL240W, strain doc1, stronger effect = lower value 0.979 | locus YGL248W, strain PDE1, stronger effect = lower value 1.01 | locus YGL253W, strain hxk2, stronger effect = lower value 1.01 | locus YGR078C, strain PAC10, stronger effect = lower value 1.03 and 1.01 | locus YGR135W, strain pre9, stronger effect = lower value 0.977 | locus YGR229C, strain SMI1, stronger effect = lower value 1.01 and 0.95 | locus YGR252W, strain gcn5, stronger effect = lower value 0.964 | locus YHR013C, strain ard1, stronger effect = lower value 0.939 | locus YHR027C, strain rpn1, stronger effect = lower value 1 | locus YHR030C, strain SLT2, stronger effect = lower value 1.01 and 0.992 | locus YHR079C, strain IRE1 (second series), stronger effect = lower value 0.987 | locus YHR079C, strain IRE1, stronger effect = lower value 0.987 | locus YHR094C, strain hxt1, stronger effect = lower value 0.989 | locus YHR129C, strain ARP1, stronger effect = lower value 1.01 | locus YHR142W, strain chs7, stronger effect = lower value 0.997 | locus YHR200W, strain rpn10, stronger effect = lower value 0.995 | locus YIL066C, strain RNR3, stronger effect = lower value 1.02 | locus YIL073C, strain SPO22, stronger effect = lower value 1.01 | locus YIL125W, strain kgd1, stronger effect = lower value 0.989 | locus YIR030C, strain dcg1, stronger effect = lower value 0.984 | locus YJL092W, strain hpr5, stronger effect = lower value 1 | locus YJL095W, strain BCK1 (second series), stronger effect = lower value 0.999 | locus YJL095W, strain BCK1, stronger effect = lower value 1.01 and 0.988 | locus YJL115W, strain asf1, stronger effect = lower value 1 | locus YJL129C, strain trk1, stronger effect = lower value 0.99 | locus YJL134W, strain LCB3, stronger effect = lower value 1.01 | locus YJL154C, strain vps35, stronger effect = lower value 1 | locus YJL164C, strain tpk1, stronger effect = lower value 0.978 | locus YJL166W, strain qcr8, stronger effect = lower value 0.987 | locus YJL168C, strain set2, stronger effect = lower value 0.991 | locus YJL187C, strain SWE1 (second series), stronger effect = lower value 1.01 | locus YJL187C, strain SWE1, stronger effect = lower value 1 | locus YJR043C, strain POL32, stronger effect = lower value 1 | locus YJR066W, strain TOR1, stronger effect = lower value 0.932
